Measurements reported in ChEMBL document CHEMBL3988442, “University of Dundee, Small-Polar-MMV Screening Library” (2021).
In all, about 48,000 compounds went through this assay and about 13,000 (27%) showed an effect of 50% or more. This is one part of the list.

Test system: Wolbachia pipientis
Assay: Anti-Wolbachia Cell-Based Screen
Format: functional
Parameters: scale not given: in the data most compounds retested in dose-response had high values
Conditions: 5 µM

Row | Compound | Percent Effect
1 | Cn1nccc1C(=O)N1CCOC(Cc2cccc(C(F)(F)F)c2)C1 (configuration not stated) | -3.764%
2 | CC(C)CN1CCCC2(CCN(C(=O)c3cnccn3)C2)C1 (configuration not stated) | -16.61%
3 | CC(CCN1CCCC1=O)NCc1cnc(C2CCC2)s1 (configuration not stated) | 5.748%
4 | CC(=O)c1ccc(NCc2cc3n(n2)CCCN(S(C)(=O)=O)C3)nc1 | -0.5632%
5 | O=C(NC1CCN(c2ncccn2)CC1)c1cc2c([nH]c1=O)CCC2 | 7.428%
6 | Cc1cccc(CN2C(=O)CC[C@@H]3[C@H]2CCN3C(=O)c2ccsc2)n1.O=C(O)C(F)(F)F | -10.27%
7 | CC(C)c1ccc(O)c(C(=O)N2CCN(Cc3cscn3)CC2)c1 | -2.44%
8 | CCCc1nc(C(=O)N2CCN(C(=O)c3ccc(OC)cc3)CC2)cs1 | 10.06%
9 | Cc1ncsc1CN(C)C(=O)C(CC(C)C)N1CCCCC1=O (configuration not stated) | 12.62%
10 | COc1cccc(C(=O)Nc2ccc(OC3CCN(C)CC3)cc2)c1 | 16.42%
11 | CCC(O)CN1CCN(C(=O)c2cccc3[nH]ncc23)CC1 (configuration not stated) | 10.02%
12 | Cc1c(-c2cnn(C)c2)nc(N)c(C#N)c1-c1ccc(CO)o1 | 0.3251%
13 | O=C(c1ccc(NC2CC2)nc1)N1CCC(Nc2cccnn2)CC1 | 118.5%
14 | O=C(N[C@@H]1CN(c2ncccn2)C[C@@H]2CCCO[C@@H]21)c1cccnc1.O=C(O)C(F)(F)F.O=C(O)C(F)(F)F | -5.975%
15 | O=C(c1ccnc(N2CCOC(C(F)(F)F)C2)c1)N1CCCC1 (configuration not stated) | 104.2%
16 | COCCC(=O)N1CCC2(CCCN(Cc3cc(OC)ccc3F)C2)C1 (configuration not stated) | -0.03102%
17 | CN(C1CCCC1)C(C)(C)C(=O)NCCS(C)(=O)=O | 3.461%
18 | Cc1cccc(C(=O)N2CCCCC2c2[nH]ncc2S(C)(=O)=O)c1 (configuration not stated) | 98.38%
19 | CN(CC(=O)N1CCc2[nH]c3ccc(F)cc3c2C1)CC1OCCO1 | 90.48%
20 | CN(CC(=O)NCC(=O)Nc1ccc(F)cc1)Cc1cccs1 | 82.61%
21 | CN(C)C(=O)CS(=O)(=O)Cc1cc(Cl)c2c(c1)OCCCO2 | -2.577%
22 | Cc1ccc(C(=O)N2CCC3(CC2)CN(CCN(C)C)C(=O)O3)c(F)c1 | 62.77%

Row | Compound | Percent Effect
23 | COCCN1CCCC2(CCN(c3ncnc(C)c3C)C2)C1=O (configuration not stated) | -47.68%
24 | CSC(CNS(N)(=O)=O)c1cccc(Cl)c1 (configuration not stated) | -15.56%
25 | COCCN(C)C(=O)c1ccc2onc(-c3coc(C)n3)c2c1 | 3.529%
26 | CCN(C(=O)CN(C)C(c1cccc(F)c1)c1ccccn1)C1CC1 (configuration not stated) | 13.51%
27 | Nc1ncnc2nc(C3CCN(C(=O)Cc4ccc(F)cc4)C3)ccc12 (configuration not stated) | 118.1%
28 | Cc1csc(NC(=O)C2CCN(Cc3cccc4c3OCCO4)CC2)n1 | 93.8%
29 | COc1ccc(-c2nc(CSC3CCCCNC3=O)co2)cc1 (configuration not stated) | -25.49%
30 | COc1ccc(-c2cc3nn(CC(N)=O)c(=O)n3c(C)n2)cc1 | 110.8%
31 | Cc1ccn2ncc(C(=O)N3CCCC(n4nc(C)nc4C)C3)c2n1 (configuration not stated) | 0.3182%
32 | O=C(CN1CCCCC1)Nc1ncc(Br)cc1Br | 116.4%
33 | N#Cc1ccc(NCc2cccc(OCC3CCCO3)c2)nc1 (configuration not stated) | 63.12%
34 | CC(C)C1=NOC(c2nc(Cc3ccccc3)no2)C1 (configuration not stated) | -12.61%
35 | COCC(O)CN1CCC(=O)N(CC(=O)C(C)(C)C)Cc2ccccc21 (configuration not stated) | 110.3%
36 | Cc1nnc(CN(C)CC2CCCN2c2cccnn2)o1 (configuration not stated) | -3.082%
37 | Cc1nnc(SCC(=O)NCC(c2ccccc2Cl)N(C)C)s1 (configuration not stated) | -0.8898%
38 | CCCn1cnnc1CNC1CSCCSC1 | 10.77%
39 | COCCN(C(=O)c1cc(C)no1)c1ccc(C#N)cc1 | -3.36%
40 | CC1CCc2nc(O)c(C(=O)NCc3ccccc3F)cc2C1 (configuration not stated) | -2.667%
41 | Cn1cnnc1C1CCCN(C(=O)c2cc(C3CC3)on2)C1 (configuration not stated) | 107.9%
42 | CCn1ncc(C(=O)N2CCCN(CCCc3ccccc3)CC2)c1C | 5.21%
43 | CCc1nnc(SCC(=O)N2CCc3[nH]nc(C4CCC4)c3C2)o1 | 38.87%
44 | Cn1cc(CN2CCCC3(CCCN3S(C)(=O)=O)C2)cn1.O=C(O)C(F)(F)F (configuration not stated) | 1.436%

Row | Compound | Percent Effect
45 | O=C(Cc1cccs1)N1C[C@@H]2COC[C@]2(COCc2cccnc2)C1.O=C(O)C(F)(F)F | -3.131%
46 | CCn1c(CN(C)C(=O)c2ccc(N(C)C)nc2)nc2ccccc21 | -11.95%
47 | O=C(O)C(F)(F)F.O=C(O)C(F)(F)F.O=C1COC2(COCCN(Cc3cccnc3)C2)CN1c1ccccc1 (configuration not stated) | -10.32%
48 | CCNc1c(C#N)c(=O)n(C)c(=O)n1C | 7.391%
49 | Cn1nnnc1SCCNC1CCN(c2ccc3c(c2)OCO3)CC1 | -18.49%
50 | COCc1nc(N(C)C)ncc1C(=O)NC(C)C | 11.32%
51 | Cl.Cn1cncc1CN1CCc2nc3sccc3c(=O)n2CC1 | 103.5%
52 | Cc1nc(N)sc1C(=O)N1CCCC(c2nccn2CCCN(C)C)C1 (configuration not stated) | 8.356%
53 | Clc1cccc(-c2nc(CNC3CCc4ncnn4C3)co2)c1 (configuration not stated) | 112.7%
54 | Cc1ccc(C2CCCN(S(=O)(=O)N3CCOCC3)C2)nc1 (configuration not stated) | 122.5%
55 | Cc1ccccc1-c1cc(NC(=O)Cn2ccccc2=O)n(C)n1 | -15.16%
56 | O=C(NCCn1nc(-n2cncn2)ccc1=O)c1ccsc1 | 90.98%
57 | O=S(=O)(C1CC1)N1CCOC2(COCCN(c3ncccn3)C2)C1 (configuration not stated) | -6.11%
58 | CN1CCCCC12Cc1ccccc1CN(C(=O)C1CCCC1)C2 (configuration not stated) | 124.9%
59 | CC1CCN(S(=O)(=O)N2CCCC(c3cccc(C(=O)O)c3)C2)CC1 (configuration not stated) | -0.2169%
60 | c1cnnc(NCC2CN(CCn3cccn3)CCO2)c1 (configuration not stated) | -18.13%
61 | CCC1CN(C(=O)Nc2cnc3c(cnn3C(C)C)c2)CCO1 (configuration not stated) | 6.429%
62 | COCCN(c1cc(C)nc2nc(C(F)(F)F)nn12)C1CCCC1 | -0.8248%
63 | CC(NC(=O)NCC1(c2ccc(F)cc2)CCC1)c1nncn1C (configuration not stated) | -3.695%
64 | CC(=O)N1CCCc2cc(NC(=O)NCCc3cnn(C)c3)ccc21 | -10.98%
65 | CC(=O)NCC(=O)N1CCN(Cc2ccncc2)c2ncccc2C1 | -10.24%
66 | CCOc1no[n+]([O-])c1-c1ccccc1 | 142.4%

Row | Compound | Percent Effect
67 | C1CCN(CCOC2CCNC2)CC1.Cl.Cl (configuration not stated) | -5.434%
68 | CC(=O)Nc1ccc(OCc2noc(C(=O)N3CCCCCC3)n2)cc1 | 101%
69 | CC(=O)Nc1nc(C(=O)N2CCCC2c2noc(C)n2)cs1 (configuration not stated) | 1.192%
70 | COCCCNC(=O)c1cn(C(C)C)cc2c(=O)[nH]nc1-2 | 104.5%
71 | COCCCN1CC2(CCCN(c3ncc(Cl)cc3F)C2)CCC1=O (configuration not stated) | -2.307%
72 | Cc1nc(C)c(C(=O)NCCNC(=O)Cc2cccc(F)c2)s1 | -2.44%
73 | c1cnnc(NCC2CN(Cc3cccc4c3OCCO4)CCO2)c1 (configuration not stated) | 4.711%
74 | c1ccc(CN2CCN(Cc3cnc(C4CCCCO4)nc3)CC2)cc1 (configuration not stated) | 181.4%
75 | N#Cc1ccc(Cn2cncn2)c(F)c1 | -14.63%
76 | Cc1ccc(C(=O)NCCS(C)(=O)=O)c(=O)[nH]1 | -10.31%
77 | CCN(C)C(C(=O)Nc1ccc2c(c1)CCC(=O)N2)c1ccccc1 (configuration not stated) | 0.8734%
78 | CC(C)N(C)C(=O)C1=NOC2(CCN(C(=O)c3cccn3C)C2)C1 (configuration not stated) | 84.53%
79 | Cc1ccc(-c2csc3c(=O)[nH]c(N4CCCC(C(N)=O)C4)nc23)cc1 (configuration not stated) | 13.87%
80 | COc1c(C)cnc(CNC(=O)c2cnc3onc(C)c3c2)c1C | 104.5%
81 | CCC(C)Nc1ccc2c(c1)C1(CCOCC1)C(=O)N2c1ccccc1 (configuration not stated) | 13.06%
82 | CN1CCN2CCN(C(=O)c3cnn4cc(CCO)cnc34)CC2C1 (configuration not stated) | -3.17%
83 | O=C(c1cscn1)N1C[C@@H](Oc2cccnc2)[C@H]2OCCC[C@H]21 | 101.6%
84 | CSCC[C@@H](CO)n1ccnc1-c1ccncc1 | -26.42%
85 | Cc1cc(C(=O)N2C[C@@H](CN3CCCCC3)[C@@H](CO)C2)ccc1O | -7.322%
86 | COc1ccc(CNC(=O)NCC(O)(c2cccs2)C2CC2)cc1 (configuration not stated) | 11.16%
87 | O=C(NCC1(CO)CC1)c1ccccc1Cl | 3.943%
88 | COc1ccc(CNc2nnc(CC(C)(C)C)o2)cc1C#N | -29.2%

Row | Compound | Percent Effect
89 | CS(=O)(=O)NC[C@@H]1OC[C@H]2CN(C(=O)c3ccccn3)CC[C@H]21.O=C(O)C(F)(F)F | -10.63%
90 | CC(C)n1cnc2ccc(NC(=O)CCCn3cccn3)cc2c1=O | 106%
91 | CCn1ncc(-c2nc3c[nH]n(CC)c-3n2)c1C | -16.08%
92 | COCc1ccccc1C(=O)OCc1noc(C)n1 | 97.59%
93 | COc1ncc(C(=O)NCc2ccccc2)cn1 | -10.01%
94 | CC(=O)N1CCC(Oc2ccc(Cl)cn2)CC1 | -4.055%
95 | Cc1ccc([C@@H]2CN(S(=O)(=O)C(C)C)C[C@H]2N(C)C)cc1 | 4.129%
96 | COc1ccc(CNc2c(C)nn(C(C)C)c2C)cc1 | -4.166%
97 | COc1cc(C2CC(=O)c3c(O)cc(O)cc3O2)ccc1O (configuration not stated) | 4.847%
98 | CCCN1CCCn2nc(CNC(=O)CCOC)cc2C1 | 16.28%
99 | COC(=O)CCNC(=O)c1nnn(-c2ccc(C)cc2)c1C1CC1 | 120.1%
100 | CC(C)n1cnnc1CN(C)Cc1ccc(CO)o1 | -7.369%
101 | CN(CCCc1cnn(C)c1)Cc1cc2n(n1)CCCNC2 | 97.92%
102 | Cc1ccsc1CN(C)Cn1nccc1-c1cccnc1 | 34.48%
103 | O=C1O[C@@H]2CN(Cc3ccccn3)C[C@@H]2N1CCCc1ccc(F)cc1 | 2.234%
104 | CN(C)C(=O)c1noc2c1CN(C(=O)CCC1CCCCN1C)CC2 (configuration not stated) | 11.84%
105 | CCS(=O)(=O)N1CCCn2nnc(Cn3cccc3)c2C1 | 97.66%
106 | COc1cc2ccn(CCS(C)(=O)=O)c(=O)c2cc1F | 3.704%
107 | Cc1ccc2c(n1)N(CCN(C)C)CCN(Cc1c(C)noc1C)C2.O=C(O)C(F)(F)F.O=C(O)C(F)(F)F.O=C(O)C(F)(F)F | 11.23%
